# Source: PubChem BioAssay
# Assay: A549 cell viability effects, profiling panel, calcein-AM fluorescence, 48 h, basal (AID 1162); also: test concentration not given here
# Conditions: higher = more signal
row,Compound,z-score
1,NC(=O)NCC#Cc1ccc2c(c1)[C@]1(C(=O)N2)[C@H](C(=O)N2CCN(c3ncccn3)CC2)[C@H]2C(=O)O[C@H](c3ccccc3)[C@H](c3ccccc3)N2[C@@H]1c1ccc(O)cc1,0.348
2,COc1ccc(C#Cc2ccc3c(c2)[C@]2(C(=O)N3)[C@H](c3ccc(O)cc3)N3[C@H](c4ccccc4)[C@H](c4ccccc4)OC(=O)[C@H]3[C@@H]2C(=O)Nc2nc3ccccc3s2)cc1,0.453
3,COCCCNC(=O)[C@@]1(Sc2ccc(C)cc2)CC(=O)N(C2Cc3ccccc3C2)[C@@H]1c1ccc(CO)cc1,0.771
4,CCC1=C2CN(Cc3ccccc3)[C@@H](C(=O)Cc3ccccc3)C2C=CCC1 (stereo partly specified),0.0398
5,CCOC(=O)C1=C[C@@H](C(C)(C)C)N(S(=O)(=O)c2ccc(C)cc2)[C@H]1c1cccc2ccccc12,-1.35
6,C=CCC(OC(C)=O)[C@@H]1[C@@H](N(Cc2cc3ccccc3o2)C(=O)Cc2ccc(F)cc2)c2cc(OCCCO)ccc2N1C(=O)Cc1ccc2ccccc2c1 (stereo partly specified),0.181
7,COC(=O)[C@@]1(Cc2ccc(OC)cc2)[C@H]2c3cc(C(=O)N4CCCC4)n(CCc4c[nH]c5ccc(OC)cc45)c3C[C@H]2CN1C(=O)c1ccccc1,-1.19
8,COC(=O)[C@@]1(Cc2ccc(OC)cc2)[C@H]2c3cc(C(=O)N(C)C)n(Cc4ccc(C)o4)c3C[C@H]2CN1C(=O)c1ccccc1,0.774
9,CC(C)c1ccc(NN2C(C(O)c3ccc(F)cc3)C=CC3C(=O)N(c4ccccc4)C(=O)C32)cc1 (stereo unspecified),0.394
10,COc1cc2c(cc1O)C(C1CC1)N(C)CC2 (stereo unspecified),0.368
11,CCCCN1CC=CC23O[C@@H]4/C=C\CCCOC(=O)C4[C@H]2C(=O)N(CCO)[C@@H]3C1=O (stereo partly specified),-0.129
12,COCCCNC(=O)[C@@]1(CCC(=O)OC(C)(C)C)N=C(c2ccc(OCCCO)cc2)O[C@H]1c1ccccc1N=[N+]=[N-],0.618
13,CS(=O)(=O)CCOC(=O)C1=CC(c2ccc(CO)cc2)=CC(C2CC2)N(Cc2sc3ccccc3c2Cl)C=C1C(=O)OCCS(C)(=O)=O (stereo unspecified),-0.852
14,COCCOC(=O)N1C(=O)[C@@]2(c3ccccc31)[C@H](C(=O)NC[C@H](O)c1ccccc1)[C@H]1C(=O)O[C@H](c3ccccc3)[C@H](c3ccccc3)N1[C@@H]2c1ccc(O)cc1,0.0528
15,CN(C)C(=O)[C@]1(Cc2ccccc2CN=[N+]=[N-])N=C(c2ccc(OCCCO)cc2)O[C@@H]1c1ccccc1,-2.01
16,COc1cc(OC)c(C(O)C2C=CC3C(=O)N(Cc4ccccc4)C(=O)C3N2n2cnnc2)cc1Br (stereo unspecified),-0.407
17,C=C[C@H](C)[C@H](OC(=O)Nc1ccc(SC)cc1)c1ccc(OCCO)cc1,0.0889
18,CCOC(=O)C1=C[C@@H](C(C)C)N(S(=O)(=O)c2ccc(C)cc2)[C@H]1c1ccc(C(F)(F)F)cc1,-0.731

row,Compound,z-score
1,CCOC(=O)C[C@H]1[C@H](OC(=O)c2ccc(-c3ccccc3)cc2)[C@@H](NC(=O)CC(C)C)c2cc(OCCCO)ccc2N1C(=O)c1ccc2ccccc2n1,1.37
2,COc1cccc(C)c1NC(=O)O[C@H]1[C@H](OC(=O)Nc2ccccc2-c2ccccc2)[C@H](OC(=O)Nc2ccccc2-c2ccccc2)[C@@H](OC)O[C@@H]1CO,-0.889
3,C=C(COC)C(=O)CC[C@@H](OC(C)=O)c1cccc(OCCO)c1,0.851
4,C=CCNC(=O)[C@@H]1[C@H]2C(=O)O[C@H](c3ccccc3)[C@H](c3ccccc3)N2[C@H](c2ccc(OCCO)cc2)[C@@]12C(=O)N(C(=O)OCCOC)c1ccc(C#Cc3ccc(OC)cc3)cc12,-0.528
5,CCCNC(=O)[C@@]1(C)c2ccccc2C(=O)N(c2ccc(C)cn2)[C@H]1c1ccc(CO)cc1,0.666
6,CC(=O)NCCCC[C@@H]1NC(=O)[C@@H]2C[C@H](C(=O)NCCCCCN)[C@H](c3ccc(O)cc3)N2C1=O,-0.185
7,CC1CC/C=C\[C@H]2OC34C=CCN(Cc5ccccc5)C(=O)[C@H]3N(C(CO)C(C)C)C(=O)[C@@H]4C2C(=O)O1 (stereo partly specified),0.743
8,COc1ccc(CCNC(=O)[C@@]2(c3ccc([N+](=O)[O-])cc3)CC(=O)N(C3CCCCC3)[C@@H]2c2ccc(CO)cc2)cc1,2.41
9,C=CCC(OC(C)=O)[C@@H]1[C@@H](N(Cc2cccc3ccccc23)C(=O)Cc2ccc(OC)cc2)c2cc(OCCCO)ccc2N1C(=O)c1ccc(-c2ccccc2)cc1 (stereo partly specified),-0.433
10,COc1ccc([Si](C)(C)[C@@H]2[C@@H](CCO)O[C@]3(C(=O)N(Cc4ccccc4)c4ccc(NC(=O)[C@H](C)O)cc43)[C@H]2C)cc1,-2.21
11,[N-]=[N+]=Nc1ccccc1[C@@H]1OC(c2ccc(OCCCO)cc2)=N[C@]1(Cc1ccccc1)C(=O)O,0.666
12,COc1ccc([C@H]2OC[C@@H]3C[C@H](Cc4ccccc4)C(=O)N32)cc1,-0.799
13,CC(C)N1CC=CC23O[C@@H]4C=CCCOC(=O)C4[C@H]2C(=O)N(CCCO)[C@@H]3C1=O (stereo partly specified),-0.726
14,COc1ccc([Si](C)(C)[C@@H]2[C@@H](CCO)O[C@]3(C(=O)N(Cc4cccc(NC(=O)[C@H](C)O)c4)c4ccccc43)[C@H]2C)cc1,-3.78
15,NCCCCCNC(=O)[C@@H]1C[C@@H]2C(=O)N[C@@H](CCCCN)C(=O)N2[C@@H]1c1ccc(O)cc1,-0.0858
16,C=CCN1Cc2ccccc2[C@@H]2OC(c3ccc(OCCCO)cc3)=N[C@]2(CC=C)C1=O,-0.546
17,C=CCNC(=O)[C@@H]1[C@H]2C(=O)O[C@H](c3ccccc3)[C@H](c3ccccc3)N2[C@H](c2ccccc2OCCO)[C@@]12C(=O)N(C(=O)OCCOC)c1ccc(C#CC3(O)CCCCCC3)cc12,-0.21
18,CC(C)N1C(=O)c2ccccc2[C@@H](C(=O)NCCN2CCOCC2)[C@@H]1c1ccc(CO)cc1,0.281
